From PubChem
Only some compounds are listed: those with a hit (about 7.5% of all), similar ones and a draw of the others.
HCMV antiviral – inhibitors of human cytomegalovirus; AID 1259415; hit rate 4.5% among 410,000; activity change, negative = inhibition, % at 57.5 µM; HFF cells, HCMV-luciferase reporter, 72 h; hits give low values; in the data active = activity change below about -60%; inconclusive = no clear call, values can overlap the other calls; inactive = above about -39%
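Inhibition of viral replication was scored as loss of reporter luminescence in HFFs infected with HCMV-luciferase (MOI 1 PFU/cell) for 72 h; compounds tested at 2 doses, normalized to buffer and Salinomycin controls.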
HCV inhibitor – HCV inhibition; Huh7.5.1 HCVcc-Cre infection, luciferase reporter, 44 h; Potency, µM (doses to about 41.8 µM), for inactives: top-dose activity change, negative = inhibition, usual class: inhibitors; hit rate 3.4% among 340,000; also: potency is read from the fitted curve at half-maximal effect
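Compounds are dispensed onto cells plated 4 h earlier at 1,000 per well, with HCVcc-Cre virus (about 0.5 moi) added next. Following 44 h of culture, luminescent signal is measured for 15 sec after 15 min with substrate at room temperature.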
VACV Venus inh – inhibitors of vaccinia virus (Venus reporter) | Vaccinia virus Venus reporter expression, fluorescence | AID 720580 | hit rate 0.46% among 330,000 | Potency, µM (doses to about 36.5 µM), inactives show at the highest dose activity change, negative = inhibition, most hits filed as inhibitors; calls by dose curve; tested in A549 cells; also: potency is read from the fitted curve at half-maximal effect; nearly all actives have a fitted effect of over 30% in size
FBPA Giardia inh – Giardia lamblia aldolase inhibition; A8B2U2; purified Giardia FBPA; Potency, µM (titrated, usually from 59.6 µM), for the others: at the highest dose activity, negative = inhibition, actives largely listed as inhibitors; hit rate 0.71% among 290,000; AID 2451; also: potency is read from the fitted curve at half-maximal effect; nearly all actives have a fitted effect of over 55% in size
Target sequence (A8B2U2 whole entry, looked up): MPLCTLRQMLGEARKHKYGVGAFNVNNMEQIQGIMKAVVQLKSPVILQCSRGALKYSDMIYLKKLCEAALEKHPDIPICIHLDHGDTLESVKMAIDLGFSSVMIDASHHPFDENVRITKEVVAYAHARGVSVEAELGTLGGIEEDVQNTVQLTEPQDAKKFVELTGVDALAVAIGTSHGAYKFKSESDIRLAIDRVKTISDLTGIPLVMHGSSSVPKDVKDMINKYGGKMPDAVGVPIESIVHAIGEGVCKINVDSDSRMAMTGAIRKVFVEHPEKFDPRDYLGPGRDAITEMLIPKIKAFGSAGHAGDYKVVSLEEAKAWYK
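40 nM FBPA preincubated 10 min at RT with compound (up to 57.5 uM final), then substrate plus GAPDH/TPI/NAD/arsenate coupling and diaphorase/resazurin added. Fluorescence read after 20 min at RT, 525/598 nm.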
FMDV antiviral – foot and mouth disease virus antiviral activity | hit rate 1.2% among 410,000 | Potency, µM (series often up to 57.9 µM), without a hit: top-dose activity change, negative = inhibition, most hits filed as inhibitors | FMDV antiviral cell-based qHTS | AID 1159524; calls by dose curve; tested in HEK293T cells; also: read-out not given here; potency is read from the fitted curve at half-maximal effect; nearly all actives have a fitted effect of over 45% in size
Vaccinia mCherry – inhibitors of vaccinia virus infection (mCherry reporter signal). Potency, µM (top dose mostly 36.5 µM), for inactives: at the top dose activity change, negative = inhibition, most hits filed as inhibitors. hit rate 0.63% among 310,000. Vaccinia virus mCherry reporter infection, fluorescence; calls by dose curve; tested in A549 cells; also: potency is read from the fitted curve at half-maximal effect; nearly all actives have a fitted effect of over 35% in size
* = called active by the depositor; i = inactive; ? = inconclusive; . = no result shown. Unless noted, calls follow the shape of the dose curve; as a rule, active = well fitted curve in the direction sought with a large enough effect; inconclusive = small, poorly fitted or top-dose-only effect, or another doubt; inactive = no such curve, though single readings can be large; an effect the other way counts as inactive or inconclusive. % is scaled to controls: 0 for no effect and ±100 for the full control effect.

SMILES	HCMV antiviral	HCV inhibitor	VACV Venus inh	FBPA Giardia inh	FMDV antiviral	Vaccinia mCherry
C=CC(C1=CC(=O)C(OC)=CC1=O)c1ccc(OC)cc1 (stereo not drawn)	.	.	0%	20µM*	45%	-25%
C/C(=N\Nc1nc2ccccc2c(=O)n1O)c1ccco1	96	-6%	-7%	-11%	7%	i
Cc1ccc(S(=O)(=O)CCSc2nc(C)cc(C(F)(F)F)c2C#N)cc1	-71*	?	2.2µM*	2%	?	.
Cc1cn(C2OC(COC(=O)c3ccccc3)C(OC(=O)c3ccccc3)C2OC(=O)c2ccccc2)c(=O)[nH]c1=O (stereo not drawn)	18	-23%	-22%	4%	-21%	?
CCOC(=O)C1=C(C)NC(=O)CC1c1cc2c(cc1[N+](=O)[O-])OCO2 (stereo not drawn)	-9	-1%	-4%	13µM*	-13%	-9%
CSc1ncc2c(n1)-c1cc(C)ccc1SC2	-98*	8.9µM*	-19%	5%	-10%	-6%
Cc1ccc2[nH]c3c(c2c1)CN(C(=O)CN1CCN(c2cccc(C)c2C)CC1)CC3	20	6.3µM*	?	?	?	.
COc1ccc2c(c1)[C@@H](NC(=O)OCc1ccccc1)[C@H](C)[C@@H](C(C)C)N2	-19	.	.	.	.	.
Fc1ccc(-c2noc3nc(Oc4ccccc4F)ccc23)cc1	58	.	.	.	.	.
COc1ccccc1Oc1ccc(-c2cnc3ccccc3n2)cc1[N+](=O)[O-]	-87*	?	-11%	-1%	1%	?
COc1ccc(CN(CCC(c2ccccc2)c2ccc(OC(C)C)cc2)C(=O)CCl)cc1OC (stereo not drawn)	-100*	?	?	-20%	4.5µM*	-15%
O=[N+]([O-])c1cccc(NC(=S)Nc2nc(-c3ccccc3Cl)cs2)c1	.	8.9µM*	?	14%	-19%	?
Cc1cccc2c1[nH]c1nc(N/N=C\c3ccco3)nnc12	14	22%	.	-1%	.	.
CCCSc1nnc(-c2cccc(S(=O)(=O)N(C)C)c2)n1-c1cc(OC)ccc1OC	-62*	-10%	.	0%	16%	.
CCOC(=O)c1sc(NC(=O)c2ccncc2)c(C#N)c1C	-68*	?	-8%	10%	?	-19%
CCOc1ccc(NC(C(=O)Nc2cccc(C(C)=O)c2)c2ccccc2)cc1 (stereo not drawn)	0	-20%	0%	-12%	12%	i
COc1ccc2c(c1)O[C@@H](c1ccc3c(c1)OCO3)[C@H](O)C2=O	.	.	.	-1%	.	.
C=CCn1c(C)cc(C(=O)COC(=O)[C@@H](NC(=O)c2ccccc2Cl)C(C)C)c1C	-21	26%	-13%	1%	?	-22%
CC(C)(C)[C@@H]1COC(=O)[C@H](Cc2ccc(F)cc2)C/C=C\C[C@@H](CC(=O)NCCO)C(=O)N1	?	5%	-10%	.	-22%	-6%
Cc1nc2c(-c3ccc(F)cc3)cnn2c(N)c1-c1ccc(F)cc1	-76*	?	?	14%	?	-2%
Cc1nc(-c2ccc([N+](=O)[O-])cc2)nc2[nH]ccc(=O)c12	-3	8%	.	-26%	57%	.
CC(=O)NC(c1ccc(F)c(F)c1)c1nc(-c2cnc3ccccc3c2)cs1 (stereo not drawn)	-24	.	?	.	17%	-19%
CCOc1cc(CNc2ccc(N3CCN(C(C)=O)CC3)cc2)cc(Br)c1OC	?	2%	-7%	-10%	-27%	-11%
N=c1c(C(=O)NCc2ccccc2)cc2c(=O)n3ccccc3nc2n1Cc1ccco1	26	7.9µM*	-19%	2%	-28%	-28%
Nc1ncnc2c1ncn2[C@@H]1O[C@H](COP(=O)(O)O)[C@@H](O)[C@H]1O	45	0.56µM*	-6%	-3%	5%	i
COc1cc2oc3ccccc3c2cc1N(CC(=O)N(C)C)S(=O)(=O)c1ccccc1	76	-20%	-19%	5%	38%	.
COc1ccc(CCCC(=O)Nc2ccc(F)cc2)cc1	?	3%	-9%	-9%	-12%	-8%
